Screens: PubChem, The Scripps Research Institute Molecular Screening Center
CHRM1 antagonist: human CHRM1 antagonism | CHO-K1 hM1, Fluo-8 calcium fluorescence, ACh EC80 antagonist | inhibition, % at 3 µM | actives 1.3% (n = 360,000);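 active means percent inhibition above its own plate's cutoff, namely the mean of that plate's compound wells plus 3 SD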;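 further: peak over basal fluorescence ratio during 140 s after agonist addition; 0% = ACh EC80 plus DMSO and 100% = DMSO alone without agonist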
Target sequence (P11229 whole entry, looked up): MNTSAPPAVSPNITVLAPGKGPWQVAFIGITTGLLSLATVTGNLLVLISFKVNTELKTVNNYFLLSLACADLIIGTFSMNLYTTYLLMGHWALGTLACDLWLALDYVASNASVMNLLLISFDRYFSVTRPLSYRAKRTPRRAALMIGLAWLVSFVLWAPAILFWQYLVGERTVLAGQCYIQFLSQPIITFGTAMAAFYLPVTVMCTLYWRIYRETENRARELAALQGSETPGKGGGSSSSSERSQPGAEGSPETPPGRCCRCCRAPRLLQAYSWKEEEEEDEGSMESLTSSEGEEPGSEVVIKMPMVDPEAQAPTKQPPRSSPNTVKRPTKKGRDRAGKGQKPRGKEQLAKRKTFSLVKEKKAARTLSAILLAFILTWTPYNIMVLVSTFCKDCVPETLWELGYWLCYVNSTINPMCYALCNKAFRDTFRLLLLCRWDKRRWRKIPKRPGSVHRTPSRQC
CHRM4 PAM: CHRM4 positive allosteric modulation; P08173; CHO-K1 hM4/Gqi5, Fluo-8 calcium fluorescence, ACh EC20; 0% = ACh EC20, 100% = maximal ACh; activation, % at 3 µM; actives 0.4% (n = 360,000);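 active means activation above its plate's cutoff, the mean activation of sample wells plus 3 SD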
CHRM1 agonist: activates human CHRM1 receptor; CHO-K1 hM1, Fluo-8 calcium fluorescence, agonist mode; 0% DMSO, 100% acetylcholine EC100; P11229; actives 0.33% (n = 360,000); activation, % at 3 µM;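 active means activation above the run's mean compound activation plus 3 SD, cut at about 16% in these data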;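 further: peak over basal fluorescence ratio within a 140 s kinetic read after compound addition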
CHRM4 agonist: agonists of human muscarinic M4 receptor (CHRM4). CHO-K1 hM4/Gqi5, Fluo-8 calcium fluorescence; vehicle 0%, full acetylcholine response 100%. activation, % at 3 µM. P08173. actives 0.14% (n = 360,000). AID 624127;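 active means activation above the run mean over all test wells plus 3 SD, cut at about 32% in these data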;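 further: peak over basal fluorescence ratio per well then scaled between controls; 0% = DMSO wells and 100% = acetylcholine at EC100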
CHRM1 PAM: potentiates human M1 receptor response to acetylcholine. activation, % at 3 µM. AID 588819. actives 0.088% (n = 360,000). P11229. CHO-K1 hM1, Fluo-8 calcium fluorescence, ACh EC20; 0% = ACh EC20, 100% = maximal ACh; in the data active means activation above about 19%, passing the limit was not always enough
CHRM4 antagonist: antagonists of human muscarinic M4 receptor (CHRM4). inhibition, % at 3 µM. CHO-hM4 cells, ACh EC80, Fluo-8 calcium fluorescence. actives 0.73% (n = 360,000);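 active means inhibition above its plate's cutoff, the mean inhibition of sample wells plus 3 SD, cut at about 27% in these data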;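 further: 0% = acetylcholine EC80 with DMSO and 100% = DMSO without agonist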
Active calls of the source: *. In the library only some 2.2% were active in any assay of this set; here they are far more common.

SMILES | CHRM1 antagonist | CHRM4 PAM | CHRM1 agonist | CHRM4 agonist | CHRM1 PAM | CHRM4 antagonist
CC(C)(C)c1ccc(CC(=O)N2CCC2(C)C(=O)Nc2cnc3ccccc3c2)cc1 (stereo not given) | 36* | -12 | 0 | 19 | -21 | 23
COc1ccc(NC(=O)COc2ccccc2C(=O)NCC(c2ccccc2)N(C)C)cc1Cl (stereo not given) | 73* | -6 | -8 | 12 | -31 | 15
Brc1ccc(CNc2ccc3ncccc3c2)cc1 | 36* | -12 | -2 | 8 | -16 | 25
CC1(c2ccc(OC(F)F)cc2)NC(=O)N(CC(=O)Nc2ccccc2)C1=O (stereo not given) | 26* | -14 | 46* | 67* | -11 | 17
CCc1cc(=O)oc2cc(OCC(=O)NCCCN3CCOCC3)c(Cl)cc12 | 0 | 1 | -5 | 0 | 0 | -2
CCOC(=O)N1CCN(C(=O)C(CC)c2ccccc2)CC1 (stereo not given) | -16 | -6 | -7 | -1 | 10 | 8
CC(=O)N1CC2([N+](=O)[O-])CN(C(C)=O)CC([N+](=O)[O-])(C1)C2(C)C | -8 | 20* | 2 | 0 | 10 | -2
O=S(=O)(Nc1ncn[nH]1)c1ccc2ccccc2c1 | 4 | -2 | -1 | 0 | 0 | -2
COc1c(O)cc2c(c1O)[C@@H]1OC(CO)C(O)C(O)[C@H]1OC2=O (stereo not given in full) | -25 | -1 | 7 | 1 | -2 | -2
Cn1c(CCN2CCN(c3ccc(F)cc3)CC2)nc2cc(NC(=O)c3ccco3)ccc21 | 27* | -18 | -7 | 1 | -21 | 11
C=C(C)C(=O)Nc1ccc(NC(C)C)cc1 | -11 | 0 | 0 | 0 | 6 | -1
NCCC(=O)N1c2ccccc2Sc2ccccc21 | 41* | -9 | -8 | 2 | -26 | 6
O=c1[nH]c(Nc2ccc3c(c2)OCCO3)nnc1Cc1ccccc1 | 1 | -4 | -8 | 0 | 3 | -4
N=C1C(c2ccccc2)=C(O)CN1CCO | 2 | 17* | 0 | 4 | 9 | -8
COc1ccccc1C(=O)Oc1ccc2ccc(=O)oc2c1 | -12 | -3 | 1 | 2 | 14 | -11
CCc1nnc2c(N(C)S(=O)(=O)c3ccc(C)cc3)nc3ccccc3n12 | -15 | 8 | -1 | 1 | 8 | -11
Cn1c(=O)[nH]c(=O)c2c1nc(NCc1ccccc1)n2CCCc1ccccc1 | 10 | -2 | 0 | 0 | -11 | 2
O=C(O)CSc1cc(C(=O)c2ccccc2O)cn2c(=O)c3c4c(sc3nc12)CCCC4 | -13 | 33* | -2 | 1 | 13 | 9
COc1cc(NC(=O)c2ccc(N3CC4CC(C3)c3cccc(=O)n3C4)c(NC(=O)c3ccncc3)c2)cc(OC)c1OC (stereo not given) | 3 | 6 | -1 | 0 | 3 | -5
COc1ccc2c(c1)c(C(C)=O)c(C)n2-c1ccccc1 | -7 | -2 | -7 | -2 | 4 | 5
Cc1cc(NCCCCCCCNc2cc(C)nc3cc([N+](=O)[O-])ccc23)c2ccc([N+](=O)[O-])cc2n1 | 34* | -10 | -8 | 2 | -28 | 43*
NC(=O)c1ccc(NC(=O)COC(=O)c2ccccc2SCC(=O)N2CCCC2)cc1 | -33 | 9 | 5 | 1 | 27* | -13
O=C(Cn1c(=O)oc2cc(S(=O)(=O)N3CCc4ccccc43)ccc21)NC1CCCC1 | 27 | 3 | -12 | 3 | -21 | -8
Cc1cccc2cc(-c3ccccc3)c(-c3ccccc3)c[n+]12 | 52* | -34 | -9 | 0 | -23 | 38*
COc1ccccc1C(=O)N1CCN(C(=O)[C@H]2O[C@@H](n3ccc(=O)[nH]c3=O)[C@H](O)[C@@H]2O)CC1 | 1 | 21* | -3 | 1 | 1 | -10
Cc1cc(Cl)ccc1OCC(O)CNCCc1ccc(S(N)(=O)=O)cc1 (stereo not given) | 43* | -7 | 0 | 1 | -16 | -1
COc1ccc(C(CC(=O)c2ccccc2)S(=O)(=O)c2ccc(C)cc2)cc1 (stereo not given) | -16 | 18 | -6 | 0 | 9 | -18
COC(=O)N/N=C/c1ccc([N+](=O)[O-])o1 | 6 | 30* | -2 | 1 | 7 | 14
Cc1cc2oc(C(=O)NCc3ccccc3)cc(=O)c2cc1C | 81* | -18 | -7 | 1 | -31 | 98*
